Screens from PubChem.
TDP1 cell noCPT: qHTS for Inhibitors of human tyrosyl-DNA phosphodiesterase 1 (TDP1): qHTS in cells in absence of CPT. DT40 Tdp1-/- hTDP1 cells, no CPT, ATP luminescence, 48 h. Potency, µM (highest dose often 46.2 µM), for the others: top-dose activity change, negative = growth inhibition, most hits filed as inhibitors. 15% of 420,000 active. AID 686978, 2013; note: % is set by controls: 0 for no effect and ±100 for the full control effect; nearly all actives have a fitted effect of over 55% in size
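Chicken DT40 Tdp1-/- cells complemented with human TDP1, screened without camptothecin (DMSO vehicle only), 400 cells/well. Compounds pin-transferred, cells incubated at 37 °C for at least 48 hr. Growth read as ATP-dependent luminescence (CellTiter-Glo, 30 min at RT).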
TDP1 block: blocks human tyrosyl-DNA phosphodiesterase 1; Potency, µM (top dose mostly 130 µM), for the others: top-dose activity change, negative = inhibition, usual class: inhibitors; Q9NUW8; recombinant TDP1, AlphaScreen DNA substrate cleavage; 0.28% of 350,000 active; note: % is set by controls: 0 for no effect and ±100 for the full control effect; nearly all actives have a fitted effect of over 40% in size
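E. coli-derived human Tdp1, 1 nM final. Cpd preinc 15 min RT; substrate 15 nM final, 5 min RT; AS bead mix 10 ug/ml final, 10 min RT. Signal loss = tyrosine-FITC cleavage. No-enzyme wells = max signal.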
ClpP mod: qHTS Assay for Activators of ClpP. purified B. subtilis ClpP, FRET peptide cleavage, 20 min. Potency, µM (doses to about 57.5 µM), inactives show top-dose activity change, negative = active. 1.9% of 340,000 active; active = well fitted falling curve with a large enough effect; inconclusive = small, poorly fitted or top-dose-only effect; inactive = no such curve, though single readings can be large or run the other way; note: the source files actives as falling curves though it sought activators and does not explain the sign; nearly all actives have a fitted effect of over 65% in size
Target sequence (P80244 whole entry, looked up): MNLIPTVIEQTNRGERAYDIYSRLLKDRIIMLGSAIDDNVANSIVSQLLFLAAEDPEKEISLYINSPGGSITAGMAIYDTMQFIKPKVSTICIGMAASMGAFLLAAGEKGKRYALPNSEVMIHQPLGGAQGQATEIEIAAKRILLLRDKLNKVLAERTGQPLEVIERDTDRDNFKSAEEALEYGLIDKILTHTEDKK
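ClpP 10 microg/mL final, pH 8 Tris/KCl buffer with BSA, glycerol, Tween-20; compound pinned in; FRET-FV substrate; RT 20 min; Ex320/Em430; ΔFRET vs ADEP 5.8 microM, DMSO, no enzyme.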
TDP1 cell CPT: DT40-hTDP1 cell growth loss with CPT | chicken DT40 Tdp1-/-;hTDP1 cells + 20 nM CPT, ATP luminescence, 48 h | Potency, µM (doses to about 46.2 µM), inactives show at the highest dose activity change, negative = growth inhibition, hits mostly inhibitors | 12% of 420,000 active | AID 686979; note: % is set by controls: 0 for no effect and ±100 for the full control effect; nearly all actives have a fitted effect of over 55% in size
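Chicken DT40 Tdp1-/- cells complemented with human TDP1, 400 cells/well, exposed to compounds plus 20 nM camptothecin for at least 48 h at 37 C; viability read as ATP content by CellTiter-Glo luminescence.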
* marks the source's active call; other numbers are inactive results; [ ] = dose if it differs, or a comment. Compounds with a hit are over-represented: about 17% of the library has one in this group of screens. Unless noted, calls come from the whole dose curve; as a rule, active = well fitted curve in the direction sought with a large enough effect; inconclusive = small, poorly fitted or top-dose-only effect, or another doubt; inactive = no such curve, though single readings can be large; an effect the other way counts as inactive or inconclusive. Potency is the fitted concentration of half-maximal effect.

For CC(C)c1ccc(/C=C/C(=O)N2CCCCCC2)cc1 the results were TDP1 cell noCPT -4%, TDP1 block 5%, ClpP mod -1% and TDP1 cell CPT -27%.
For CCCC(=O)N1CCCC(c2nc(-c3cccs3)no2)C1 (centres undefined) the results were TDP1 cell noCPT 26µM*, TDP1 block 9%, ClpP mod 0% and TDP1 cell CPT inconclusive.
Screening Cc1ccc(/C=N/NC(=O)c2cccc([N+](=O)[O-])c2)o1 returned TDP1 cell noCPT 7%, TDP1 block 3%, ClpP mod 1% and TDP1 cell CPT 14%.
`Nc1ccn([C@@H]2O[C@H](C(=O)N[C@H]3c4ccccc4C[C@H]3O)[C@@H](O)[C@H]2O)c(=O)n1` gave TDP1 cell noCPT 4%, ClpP mod 1% and TDP1 cell CPT 17%.
CC(CCc1ccccc1)NC(=O)Cn1c(=O)nc(-c2ccccc2F)c2cc(Cl)ccc21 (centres undefined) was read as TDP1 cell noCPT -26%, TDP1 block 6%, ClpP mod 4% and TDP1 cell CPT -8%.
For Cc1c(CCOC(=O)C23CC4CC(CC(C4)C2)C3)sc[n+]1Cc1ccccc1 the results were TDP1 cell noCPT 10µM*, TDP1 block -3%, ClpP mod -1% and TDP1 cell CPT inconclusive.
Screening CN(C)c1ccc(CNC(=O)c2cc3cc(S(=O)(=O)N4CCCCC4)ccc3n2C)cc1 returned TDP1 cell noCPT inconclusive, TDP1 block 8%, ClpP mod -10% and TDP1 cell CPT inconclusive.
`C=CCNCCCCOc1ccc(OCc2ccccc2)cc1` gave TDP1 cell noCPT 23µM*, TDP1 block 2%, ClpP mod -1% and TDP1 cell CPT inconclusive.
For Cc1nc2c(c3c1[nH]c1ccccc13)C(O)CC(C)(C)C2 (centres undefined) the results were TDP1 cell noCPT inconclusive, TDP1 block 0%, ClpP mod 14% and TDP1 cell CPT 18µM*.
`CCOCCCNC(=O)c1c[nH]c2ccc(S(=O)(=O)Nc3cccc(OC)c3)cc2c1=O` gave TDP1 cell noCPT inconclusive, TDP1 block -6%, ClpP mod -6% and TDP1 cell CPT inconclusive.
Screening N#Cc1ccc(C(=O)N2CCCCC2c2cc(C(=O)Nc3cccc(C#N)c3)no2)cc1 (centres undefined) returned TDP1 cell noCPT inconclusive, ClpP mod -2% and TDP1 cell CPT inconclusive.
`O=C(c1ccco1)n1nc(-c2ccc(Cl)cc2)nc1NCc1ccc(F)cc1` gave TDP1 block 0% and ClpP mod 1%.
For Cc1ccc(S(=O)(=O)N(C)c2ccc(C(=O)Nc3ccccc3C(=O)N3CCOCC3)cc2)cc1 the results were TDP1 cell noCPT inconclusive, TDP1 block 2%, ClpP mod 18µM* and TDP1 cell CPT -16%.
O=C1CC(C(=O)Nc2ccc(C(=O)O)cc2)C(c2ccccc2)O1 (centres undefined) was read as TDP1 cell noCPT 1%, TDP1 block -5%, ClpP mod -3% and TDP1 cell CPT -1%.
Screening C(=C\c1ccnc2ccccc12)/c1ccc2c(c1)OCO2 returned TDP1 cell noCPT inconclusive, ClpP mod -20% and TDP1 cell CPT inconclusive.
Screening CC1(C(=O)Nc2ccc3c(c2)OCCO3)CCN1C(=O)c1ccccc1CCc1ccccc1 (centres undefined) returned TDP1 cell noCPT inconclusive, ClpP mod -2% and TDP1 cell CPT 29µM*.
Screening CC1=Nc2cc(C(=O)O)ccc2Sc2ccc(Br)cc21 returned TDP1 cell noCPT -18%, TDP1 block 3%, ClpP mod 0% and TDP1 cell CPT -3%.
For Cc1oc(S(=O)(=O)N2CCCCC2)cc1NC(=O)Nc1ccccc1 the results were TDP1 cell noCPT inconclusive, ClpP mod -2% and TDP1 cell CPT inconclusive.
COc1cc(C2Nc3ccc4ncccc4c3C3=C2C(=O)CCC3)cc(OC)c1OC (centres undefined) was read as TDP1 cell noCPT inconclusive, TDP1 block 5%, ClpP mod -17% and TDP1 cell CPT inconclusive.
Screening CCN(C(=O)CSc1nc2cc(C(=O)OC)ccc2c(=O)n1Cc1ccco1)c1cccc(C)c1 returned TDP1 cell noCPT inconclusive, TDP1 block -7%, ClpP mod 32µM* and TDP1 cell CPT 21µM*.
Screening CCOC(=O)c1nn(-c2ccc(Br)cc2)cc1C(=O)c1cccc2ccccc12 returned TDP1 cell noCPT 16µM*, TDP1 block -2%, ClpP mod 0% and TDP1 cell CPT 8.2µM*.
Cc1ccc(-n2ncc(C(=O)NCc3cccs3)c2C2CCN(C(=O)OC(C)(C)C)CC2)c(C)c1 was read as TDP1 cell noCPT inconclusive, TDP1 block 4%, ClpP mod -3% and TDP1 cell CPT inconclusive.
COc1cccc(/C=N/NC(=O)c2c(-c3ccccc3)noc2C)c1O was read as TDP1 cell noCPT 4.6µM*, TDP1 block 5%, ClpP mod -5% and TDP1 cell CPT 4.1µM*.
For CCOc1ccc(CNC(=O)c2ccc(NC(=O)N3CCSc4ncccc43)cc2)cc1OC the results were TDP1 cell noCPT inconclusive, TDP1 block 6%, ClpP mod inconclusive and TDP1 cell CPT inconclusive.
For C=CCNC(=O)c1ccc(N(Cc2ccccc2)S(C)(=O)=O)cc1 the results were TDP1 cell noCPT -22%, ClpP mod -2% and TDP1 cell CPT 4%.
Screening Cc1ccc(CN(C)C(=O)c2cc(COc3cccc(C(F)(F)F)c3)on2)o1 returned TDP1 cell noCPT 18µM*, TDP1 block 5%[56.1 µM], ClpP mod 0% and TDP1 cell CPT inconclusive.
For Cc1cccc(C)c1Nc1c(-c2ccccn2)nc2c(C)cccn12 the results were TDP1 cell noCPT 26µM*, TDP1 block 15%, ClpP mod -1% and TDP1 cell CPT 16µM*.
For CCCn1c(=O)c(C(=O)Nc2ccccc2N)c(O)c2ccccc21 the results were TDP1 cell noCPT inconclusive, ClpP mod -17% and TDP1 cell CPT 26µM*.
CCc1cc(C(=O)N(CCCOC)c2c(N)n(Cc3ccccc3)c(=O)[nH]c2=O)sc1C was read as TDP1 cell noCPT -7% and TDP1 cell CPT -2%.
Cc1cc(C)n(-c2nc3ccccc3nc2N2CCN(S(=O)(=O)c3ccc4ccccc4c3)CC2)n1 was read as TDP1 cell noCPT 14µM*, TDP1 block 2%, ClpP mod inconclusive and TDP1 cell CPT inconclusive.
